Compounds with a hit are over-represented: about 7.5% of the library has one in this group of screens.
ELG1 genotoxic – induces genotoxicity in HEK293T cells with luciferase-tagged ELG1 | actives 1.3% (n = 330,000) | Potency, µM (highest dose often 46 µM), for the others: at the top dose activity change, positive = activation, most hits filed as activators | HEK293T ELG1-luciferase reporter, luminescence, 16 h; note: % of control where 0% means no effect; nearly all actives have a fitted effect of over 60% in size
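HEK293T cells expressing luciferase-tagged ELG1 were treated with compound or DMSO for 16 hr at 37°C. Luciferase activity was then read after 30 min with ONE-Glo at room temperature; rising signal flags genetic stress.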
SMN2 splice up – enhancers of SMN2 splice variant expression; actives 2.8% (n = 210,000); Potency, µM (highest dose often 46.1 µM), inactives show at the top dose activity change, positive = activation, usual class: activators; AID 1458; HEK293 SMN2-luciferase splicing reporter, luminescence, 30-36 h; note: % of control where 0% means no effect; nearly all actives have a fitted effect of over 55% in size
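qHTS luciferase splicing reporter: luminescence rises when SMN2 exon 7 is included in transfected HEK293 cells. Compound exposure lasted 30-36 h at 37C, with 4.5 mM final sodium butyrate as control, followed by a ONE-Glo read.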
Rab9 promoter act – Rab9 promoter activation; Potency, µM (doses to about 9.22 µM), without a hit: top-dose activation, negative = inhibition, most hits filed as activators; actives 2.8% (n = 320,000); Huh7 Rab9 promoter-luciferase reporter, luminescence, 24 h; AID 485297; note: % of control where 0% means no effect; nearly all actives have a fitted effect of over 60% in size
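Luminescence read-out: Huh7 cells stably expressing Rab9-luciferase, treated 24 h with compound at 37 °C, then lysed with luciferase reagent for 10 min at ambient before reading.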
FLuc modulator – counter-screen for miR-21 project: firefly luciferase inhibitors or activators | AID 588342 | actives 6.9% (n = 360,000) | Potency, µM (series often up to 57.5 µM), without a hit: top-dose activity change, negative = inhibition, hits mostly inhibitors | P08659 | purified FLuc, Km substrates, luminescence inhibition;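 note: plate controls were vehicle for no effect and reference inhibitor for full effect; nearly all actives have a fitted effect of over 55% in size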
Target sequence (P08659 whole entry, looked up): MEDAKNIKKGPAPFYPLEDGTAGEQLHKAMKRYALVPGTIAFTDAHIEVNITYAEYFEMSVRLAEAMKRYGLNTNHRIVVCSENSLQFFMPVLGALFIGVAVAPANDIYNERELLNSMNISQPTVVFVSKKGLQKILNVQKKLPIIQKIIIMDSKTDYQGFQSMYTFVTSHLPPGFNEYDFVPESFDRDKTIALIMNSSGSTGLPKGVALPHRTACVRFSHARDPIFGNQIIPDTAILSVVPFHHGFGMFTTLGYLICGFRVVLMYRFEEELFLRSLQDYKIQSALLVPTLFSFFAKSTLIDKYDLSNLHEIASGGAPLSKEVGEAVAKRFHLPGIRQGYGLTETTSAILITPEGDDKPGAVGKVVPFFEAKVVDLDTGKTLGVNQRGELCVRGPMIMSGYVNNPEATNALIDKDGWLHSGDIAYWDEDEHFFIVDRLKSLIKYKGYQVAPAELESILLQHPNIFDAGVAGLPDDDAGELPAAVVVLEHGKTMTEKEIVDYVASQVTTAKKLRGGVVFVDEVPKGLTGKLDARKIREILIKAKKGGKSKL
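Purified P. pyralis luciferase (10nM final) with 10uM D-luciferin and 10uM ATP (Km levels) in 50mM Tris acetate pH 7.5, 10mM Mg acetate, 0.01% Tween-20, 0.05% BSA; qHTS 6-point titration, ~60 µM downward; luminescence read.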
NPC1 prom act – NPC1 promoter activation | Huh7 NPC1 promoter luciferase reporter, 24 h | Potency, µM (doses to about 9.22 µM), for the others: at the highest dose activation, usual class: activators | actives 2.4% (n = 320,000); note: % of control where 0% means no effect; nearly all actives have a fitted effect of over 60% in size
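NPC1 promoter–luciferase Huh7 cells; 24 h compound; luminescence.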
Luc counter – Kinase-Glo luciferase inhibition (counter-screen); Q27757; Kinase-Glo luciferase, ATP luminescence, 8 min; Potency, µM (doses to about 38.3 µM), for inactives: at the top dose activity change, negative = inhibition, most hits filed as inhibitors; actives 0.28% (n = 200,000); note: % is set by controls: 0 for no effect and ±100 for the full control effect; nearly all actives have a fitted effect of over 60% in size
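Compound is pinned into ATP-containing buffer (10 uM ATP, imidazole pH 7.2, 7 mM MgCl2). Kinase-Glo luciferase reagent is then added. Light output is recorded following an 8-min room-temperature incubation.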
* hit, by the source's call; ? = inconclusive; nt = not tested or not shown; ! = not confirmed by another sample; [ ] = dose if it differs, or a comment. Calls come from the whole dose curve; as a rule, active = well fitted curve in the direction sought with a large enough effect; inconclusive = small, poorly fitted or top-dose-only effect, or another doubt; inactive = no such curve, though single readings can be large; an effect the other way counts as inactive or inconclusive. Potency is the fitted concentration of half-maximal effect.

SMILES	ELG1 genotoxic	SMN2 splice up	Rab9 promoter act	FLuc modulator	NPC1 prom act	Luc counter
CCOC(=O)c1oc2nc3c(cc2c1N)CCCC3	?	nt	1.4µM*	5.4µM*	1.4µM*	nt
O=C(COc1ccccc1Br)NC1CC1	?	nt	4%[1.84 µM]	-17%	12%	nt
CCOc1ccc(C(=O)NCc2ccco2)cc1Cl	-1%	nt	11%	2%	-4%	nt
CCc1ccccc1NC(=O)CSc1ncc2c(n1)-c1ccccc1N(Cc1ccc(C)cc1)S2(=O)=O	nt	nt	nt	-2%	nt	nt
CCN1CCN(S(=O)(=O)c2ccc(Cl)c(C(=O)N(C)CCOc3ccc(Cl)cc3)c2)CC1	?	nt	-7%	1%	0%	nt
COc1cc(/C=C2\C(=O)NN(c3ccccc3)C2=O)ccc1OCC(N)=O	0%	6%	1%	11µM*	-10%	-2%
CCN(CC)C(=O)c1cccc(NC(=O)c2cc(-c3ccccn3)nc3ccccc23)c1	-7%	nt	-1%	?	-1%	nt
COc1ccc(C(=O)Nc2ccc(N3CCCC3)cc2)cc1	?	8%	?	7.6µM*	26%	-5%
Cc1ccc(NC(=O)n2ccc(-c3ccc(-n4ccnc4)cc3)n2)cc1	19%	13µM*	4µM*	?	?	-1%
COc1ccc(OC(=O)c2cc(-c3ccc4c(c3)OCCO4)on2)cc1	nt	nt	nt	7.6µM*	nt	nt
Cn1c(-c2ccc(Br)o2)nc2cc(Br)ccc21	?	14µM*	1.1µM*	1.9µM*	1.4µM*	-27%
C/C(N[C@@H]1CSCC1O)=C1/C(=O)CC2[C@@H]1C2(C)C (some centres undefined)	nt	-2%	nt	nt	nt	-1%
O=C(c1ccccc1)c1ccc2nc(-c3ccc(NC(=O)c4ccccc4F)cc3)[nH]c2c1	?	-18%	15%	-20%	3%	-3%
CC1(C)Cc2c(sc3nc(-c4cccs4)n(N)c(=O)c23)CO1	-15%	-9%	2.8µM*	6µM*	?	-3%
O=C1C(Cl)=C(NC2CCCCC2)C(=O)N1c1ccc(Cl)cc1	?	?	18%	4.8µM*	14%	-1%
O=C(O)CCC(=O)Nc1ccc(N2CCCCCC2)cc1	0%	?	-4%	19µM*	10%	2%
Cc1ccc(-c2nc3ccccc3s2)cc1NC(=S)NC(=O)c1cccc2ccccc12	?	?	1%	11µM*	-2%	2%
CCN(CC)S(=O)(=O)c1cc(NC(=O)c2n[nH]c(=O)c3ccccc23)ccc1C	-12%	-26%	?	24µM*	6%	-3%
O=C(O)CN1C(=O)/C(=C/c2cccc(Cl)c2)Oc2ccccc21	-1%	nt	3%	13µM*	-5%	nt
Nc1n[nH]c(N)c1N=Nc1ccc(Cl)cc1Cl	?	nt	3%	13µM*	17%	2%
CC(C)Oc1ccc(C(=O)Nc2ccc(-c3nc4ccccc4s3)cc2)cc1	nt	nt	nt	-4%	nt	nt
Cc1ccc(SCc2cc(=O)[nH]c(SCC(=O)Nc3cc(Cl)ccc3Cl)n2)cc1	-1%	-8%	-5%	27µM*	-2%	1%
COc1cccc(NC(=O)CSc2ccccn2)c1	?	?	?	15µM*	?	12%
O=C(c1cccc(Cl)c1)N1c2ncnn2C2(CCCCC2)[C@@H]2CCCC[C@@H]21	nt	nt	nt	-7%	nt	nt
CC[C@H](C)C(=O)O[C@H]1C[C@@H](C)C=C2C=C[C@H](C)[C@H](CC[C@@H]3C[C@@H](O)CC(=O)O3)[C@H]21	-1%	16µM*!	0%	4%	3%	-2%
SMILES	ELG1 genotoxic	SMN2 splice up	Rab9 promoter act	FLuc modulator	NPC1 prom act	Luc counter
Cc1ccc(/C(N)=N/OC(=O)/C=C/c2ccccc2)cc1	13%	-6%	12%	24µM*	0%	-5%
Cc1cccc(C(=O)Nc2cccc(C(=O)N/N=C/c3ccccn3)c2)c1	0%	nt	-5%	19µM*	0%	nt
O=C1/C(=C/c2cccc(Cl)c2)CSc2sccc21	-2%	nt	-2%	1%	-1%	nt
Cc1ccc(NC(=O)CSc2ncc(S(=O)(=O)c3ccccc3)c(=O)[nH]2)cc1C	-1%	-12%	-2%	?	2%	-2%
CCSc1nc2ccccc2[nH]1	-7%	15%	-9%	-8%	6%	-2%
COc1cccc(/C=N/NC(=O)CN(C)S(=O)(=O)c2ccccc2)c1OC	8%	nt	19%	21µM*	19%	nt
COc1cccc2[nH]c(C(=O)NCc3ccccc3)cc12	-3%	nt	-5%	-19%	-4%	nt
CCOc1cc(/C=C2/C(=N)N3C(=NC2=O)SN=C3S(C)(=O)=O)ccc1OS(=O)(=O)c1ccccc1	5%	nt	5%	?	0%	nt
Cc1cc(N/C=C/C(=O)c2cccs2)ccc1F	2.9µM*	14µM*	4µM*	0.95µM*	?	-12%
CC(=O)Nc1ccc(C(=O)COC(=O)C2CC2C)c(F)c1 (centres undefined)	?	nt	1.4µM*	2.1µM*	1.4µM*	nt
COc1ccc(NC(=O)c2cccnc2Nc2ccc(OC)cc2)cc1	-2%	-4%	7%	?	-5%	-4%
COc1cc(C(=O)O/N=C(\N)c2ccccn2)cc(OC)c1OC	?	nt	28%	-19%	23%	nt
CCOC(=O)c1cc2c(ccc3ccccc32)oc1=O	5%	nt	-5%	?	-1%	-7%
Cc1nc2ccc(NC(=O)c3cc([N+](=O)[O-])cc([N+](=O)[O-])c3Cl)cc2s1	?	2%	-36%	12µM*	-26%	0%
Cc1cc(C)c(NC(=O)CN2C(=O)CCn3nc(-c4cccn4C)cc32)c(C)c1	nt	nt	nt	-6%	nt	nt
O=C(Nc1nnc(C2CC2)s1)c1ccc(Cl)nc1	?	nt	?	12µM*	?	nt
COc1ccc(-c2noc(CCCC(=O)NCC3CCCO3)n2)cc1 (centres undefined)	-10%	nt	0%	-4%	-3%	nt
CCOC(=O)c1nnc2c(-c3ccc(Cl)cc3)c(C)nn2c1C	nt	3%	nt	-19%	nt	nt
O=C(N/N=C/c1ccc2c(c1)OCO2)c1ccc(NC(=O)c2ccccc2Cl)cc1	-20%	nt	10%	?	-5%	nt
N#CCc1ccccc1[N+](=O)[O-]	nt	-4%	nt	nt	nt	nt
O=C(Nc1cccc(-c2ccc(N3CCOCC3)nn2)c1)c1ccc(F)cc1F	?	nt	2.8µM*	1.1µM*	2.8µM*	nt
COc1ccc(OC)c(/C=N/N=C2\SCC(=O)N2Cc2ccco2)c1	3%	-19%	0%	1%	3%	4%
COc1ccccc1/C=C/C(=O)Nc1ccc(N2CCOCC2)cc1	5%	-3%	0%	-6%	-37%	-1%
O=c1oc2ccccc2c(O)c1/C=N/c1ccccn1	-3%	-6%	2%	11µM*	-5%	?

Source: PubChem (National Center for Advancing Translational Sciences (NCATS))
